Screening data from PubChem.
An excerpt weighted towards active compounds, which were near 2.5% of everything screened.
ASK1 primary = human ASK1 kinase inhibition, primary screen; AlphaScreen MKK6 phosphorylation by ASK1, luminescence; AID 1159602; inhibition, % at 7.44 µM; 22,000 compounds, 0.99% hits; in the data active = inhibition above about 35%;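 note: 0% = median of compound wells and 100% = no enzyme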
ULK1 inh = inhibitors of human ULK1 kinase. AlphaScreen Atg13 phosphorylation by ULK1, luminescence. inhibition, % at 5.96 µM. 30,000 compounds, 1.9% hits; in the data active = inhibition above about 43%;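 note: 0% = median of compound wells and 100% = no enzyme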
* = called active by the depositor; / = no result shown.

SMILES | ASK1 primary | ULK1 inh
Cc1cc(NCCO)nc(Nc2cccc(N(C)C)c2)n1 | 6.4 | -17.9
O=C(NCc1cccc(C(F)(F)F)c1)c1ccnc(NCc2cccnc2)c1 | -25.1 | -10.1
COc1cccc(CN(CCN)C(=O)Nc2ccc(-c3cn[nH]c3)cc2OCCCO)c1 | 19.6 | 78.2*
c1cc(Cn2cncn2)cc(Nc2nccc(-c3cncc(N4CCOCC4)c3)n2)c1 | 0.7 | 55.4*
CC(=O)Nc1ccc(Nc2nc(Nc3ccncc3)nc3c2ncn3C(C)C)cc1 | 6.5 | 66.5*
CCN(CC)C(=O)C1CCCN(c2cccc(C(=O)Nc3ccc(N4CCOCC4)cc3)n2)C1 (configuration not stated) | -23.5 | 52.2*
Cc1nc(C)n(-c2ccc(Nc3nccc(-c4cc(F)cc(-c5cnn(C)c5)c4)n3)cc2)n1 | 31.2 | -5.9
CC(C)n1cnc2c(Nc3ccc(N4CCOCC4)cc3)nc(Nc3ccccn3)nc21 | 21.5 | 68.8*
O=C(NCc1ccccc1)c1csc(Oc2ccccc2)n1 | -12.4 | 5.0
CN1CCN(c2ncn(-c3ccc(Nc4nccc(-c5cc(C#N)cc(N6CCOCC6)c5)n4)cc3)n2)CC1 | 0.9 | 14.2
CC(C)n1cnc2c(Nc3ccccc3)nc(Nc3cccnc3)nc21 | -9.1 | 51.5*
CCOC(=O)C1CCCN(CCC(=O)Nc2ccccc2F)C1 (configuration not stated) | / | -1.5
C=CCN1CCN(c2ccc(C(F)(F)F)cn2)C1=O | / | 2.4
O=C(NCCCN1CCCC1=O)c1cccc(NCCCN2CCCC2=O)c1 | 2.4 | -12.8
O=C1C(=O)c2ncccc2-c2cccnc21 | / | 38.2
CN1C(=O)NC2(CCN(CC(=O)NCCc3ccccc3)CC2)C1=O | / | 5.7
CC(C)n1cnc2c(Nc3ccccc3)nc(NCc3cccnc3)nc21 | 3.1 | 54.1*
O=C(Nc1nc2c(s1)CN(Cc1ccccc1)CC2)c1ccc2ccccc2c1 | / | -19.6
O=C(CCl)Nc1ccc(CN2CCCC2)cc1 | / | 66.1*
COc1ccc(CCNc2nc(Nc3nc4ccccc4n3C)nc3c2ncn3C2CCCCC2)cc1 | 19.4 | 13.5
O=C(/C=C/c1ccccc1)c1cccc(N2C(=O)C=CC2=O)c1 | / | 55.4*
Oc1ccc(CCNc2nc(N3CCN(Cc4ccc5c(c4)OCO5)CC3)nc3c2ncn3-c2ccccc2)cc1 | 29.8 | 10.3
CC(=O)Nc1ccc(Nc2nc(NCc3cccnc3)nc3c2ncn3-c2ccccc2)cc1 | -14.2 | 6.8
Nc1nc(Nc2ccc(N3CCOCC3)cc2)nc2nc[nH]c12 | -2.6 | 11.4
CCNc1nc(Nc2ccccc2)c2ncn(C(C)C)c2n1 | 15.1 | 56.5*
SMILES | ASK1 primary | ULK1 inh
Cc1cc(NCCOc2ccccc2)nc(Nc2cccnc2)n1 | -7.1 | -14.7
Cc1cnc(Nc2ccc3ncccc3c2)nc1NCCc1ccc(O)cc1 | 4.0 | 51.0*
CC(C)n1cnc2c(Nc3ccccc3)nc(-c3ccc(C(N)=O)cc3)nc21 | 6.9 | 67.8*
COc1cc(Nc2cc(C)nc(Nc3cccnc3)n2)cc(OC)c1OC | 21.6 | 45.4*
O=C(NC1CC1)c1ccc2cncc(-c3ccsc3)c2n1 | / | 35.9
Cc1cccc(CNC(=O)Nc2ccc(-c3cn[nH]c3)cc2OCCN2CCOCC2)c1 | 8.7 | -11.2
COc1cc(Nc2nc(Nc3ccc4ncccc4c3)ncc2C)cc(OC)c1OC | 15.8 | 63.4*
Cc1nc(C)n(-c2ccc(Nc3ncc(Br)c(-c4cnn(C)c4)n3)cc2)n1 | -93.3 | 86.5*
Cc1ncn(-c2ccc(Nc3ncc4cccc(-c5cnn(CC6CC6)c5)c4n3)cc2)n1 | 3.2 | 64.2*
CCCNc1nc(Nc2cccc(N(C)C)c2)nc2c1ncn2Cc1ccc(C(F)(F)F)cc1 | 18.3 | 15.3
CC(C)N(CCNc1nc(N2CCN(Cc3ccc4c(c3)OCO4)CC2)nc2c1ncn2C1CCCCC1)C(C)C | 7.9 | -21.0
CC(C)n1cc(-c2ccc3cnc(Nc4ccc(-n5cnc(N6CCOCC6)n5)cc4)nc3c2Cl)cn1 | 2.6 | 53.3*
CC(=O)Nc1ccc(NC(=O)c2ccnc(-c3cccc(C(C)=O)c3)c2)cc1 | 2.6 | -11.9
c1ccc2[nH]c(CNc3nc(Nc4ccc(-n5ccnc5)cc4)nc4c3ncn4-c3ccsc3)nc2c1 | 1.4 | 36.5
O=C(NC1CC1)c1ccc(-c2nc(Nc3ccccc3)c3ncn(C4CCCCC4)c3n2)cc1 | 1.7 | -2.3
CNC(=O)c1cc(F)ccc1Nc1cc(Nc2cc(-c3cncnc3)nc(C)n2)ncc1C(F)(F)F | 9.1 | 58.2*
COc1ccc(S(=O)(=O)/N=C2\C=CC(=O)C(Cl)=C2)cc1 | / | 44.1*
Clc1cnc(Nc2ccc(-n3cnc(N4CCOCC4)n3)cc2)nc1-c1ccno1 | -28.6 | 7.5
Cc1ncn(-c2ccc(Nc3ncc4cccc(-c5cnn(-c6ccccc6)c5)c4n3)cc2)n1 | 9.7 | 16.5
Nc1nc(Cl)nc2c1ncn2-c1ccsc1 | -7.1 | -13.1
c1cn(-c2ccc(Nc3nccc(-c4cncc(N5CCOCC5)c4)n3)cc2)cn1 | -13.5 | 34.1
COc1cccc(CN(CCN2CCCC2)C(=O)c2cc3ccc(-c4cn[nH]c4)cc3[nH]2)c1 | -12.2 | -11.2
COc1ccc2c(c1)CC(c1nc3ccc(-c4cn[nH]c4)cc3o1)CO2 (configuration not stated) | 16.9 | 7.4
CC(C)n1cnc2c(NCc3nc4ccccc4[nH]3)nc(N3CCOCC3)nc21 | 7.3 | 13.7
CC(=O)Nc1ccc(Nc2nc(NCc3cccnc3)nc3c2ncn3-c2ccsc2)cc1 | 10.7 | 55.4*
SMILES | ASK1 primary | ULK1 inh
CCCNC(=O)c1ccc2nc(-c3cccc(N)c3)sc2c1 | -17.4 | -11.1
CC(C)n1cnc2c(Nc3ccc(N4CCOCC4)cc3)nc(Nc3ccncn3)nc21 | 14.4 | 52.2*
c1ccc(-c2ccc3cnc(Nc4ccc(-n5cnc(N6CCOCC6)n5)cc4)nc3c2)cc1 | -11.4 | 13.0
Cc1noc(C)c1-c1ccc(C(N)=O)s1 | 12.2 | 18.4
OC1CCC(Nc2nc(Nc3ccccc3)c3ncn(-c4ccsc4)c3n2)CC1 (configuration not stated) | 9.0 | 23.2
c1cc(-c2cn[nH]c2)cc(Nc2ccc(N3CCOCC3)cc2)n1 | -2.0 | 27.4
COc1cc2nc(Nc3ccncc3)nc(Nc3ccc(N4CCOCC4)cc3)c2cc1OC | 42.2* | -4.3
O=C(O)c1cc(O)c(O)c(O)c1 | / | -7.6
Cn1cc(-c2ccc3cnc(Nc4ccc(-n5cnc(N6CCCC(O)C6)n5)cc4)nc3c2)cn1 (configuration not stated) | 5.5 | 79.0*
c1ccc(CNc2ncnc3nc(N4CCN(Cc5ccc6c(c5)OCO6)CC4)[nH]c23)cc1 | 0.2 | -12.9
COc1cc(Nc2ncc(C)c(Nc3cc(OC)c(OC)c(OC)c3)n2)cc(OC)c1OC | 20.2 | 27.7
CC(=O)c1cccc(-c2cccc(C(=O)NC3CC3)c2)c1 | -7.5 | -0.2
Cc1ncn(-c2ccc(Nc3ncc(Cl)c(Nc4ccccc4-c4ncn(C)n4)n3)cc2)n1 | 9.9 | 1.7
Cc1ncn(-c2ccc(Nc3ncc4cccc(-c5ccncc5)c4n3)cc2)n1 | 6.3 | -33.4
CCCNC(=O)c1cccc(Nc2cc(OC)c(OC)c(OC)c2)n1 | -3.1 | 1.6
CC(C)n1cnc2c(NCc3ccccc3)nc(NCc3cccnc3)nc21 | -6.9 | 1.9
CN(C)c1cccc(Nc2nc(C(=O)NCCCN3CCCC3=O)cs2)c1 | -14.1 | -0.4
COc1cc2nc(Nc3ccc(N4CCOCC4)cc3)nc(NCCc3ccc(O)cc3)c2cc1OC | 22.8 | -8.8
CC(C)N(CCNc1nc(Nc2ccc(N3CCOCC3)cc2)nc2c1ncn2-c1ccsc1)C(C)C | 23.3 | 9.9
